In the library only some 18% were active in any assay of this set; here they are far more common.
VDR inh – inhibitors of human vitamin D receptor | VDR-SRC2-3 peptide fluorescence polarization, 2 h | Potency, µM, hits mostly inhibitors | 400,000 compounds, 0.93% hits | AID 504847
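Reagent solutions, kept cold and dark, are dispensed first; compounds are then pinned in at 23 nl, plates briefly spun, and incubated 2 h at ambient temperature. Inhibition of VDR–SRC2-3 peptide binding is read by fluorescence polarization.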
TDP1 block – inhibitors of human tyrosyl-DNA phosphodiesterase TDP1; AID 485290; Q9NUW8; Potency, µM (titrated, usually from 130 µM), hits mostly inhibitors; 350,000 compounds, 0.28% hits; recombinant TDP1, AlphaScreen DNA substrate cleavage; note: nearly all actives have a fitted effect of over 40% in size
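Compounds were preincubated with Tdp1 (1 nM final) for 15 min at room temperature before substrate (15 nM final) started a 5 min reaction; beads (10 ug/ml final) were then added for 10 min before AlphaScreen detection.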
PLK1 PBD block – blocks phosphopeptide binding to human PLK1 polo-box domain; P53350; Plk1 PBD binding of FITC phosphopeptide, fluorescence polarization; Potency, µM, hits mostly inhibitors; 360,000 compounds, 2.8% hits; AID 720504; note: series mostly up to about 57 µM; nearly all actives have a fitted effect of over 65% in size
TDP1 cell CPT – DT40-hTDP1 cell growth loss with CPT | chicken DT40 Tdp1-/-;hTDP1 cells + 20 nM CPT, ATP luminescence, 48 h | Potency, µM (titrated, usually from 46.2 µM), actives largely listed as inhibitors | 420,000 compounds, 12% hits | AID 686979; note: nearly all actives have a fitted effect of over 55% in size
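Chicken DT40 Tdp1-/- cells stably complemented with human TDP1 were seeded at 400 cells/well in medium containing 20 nM camptothecin, exposed to pin-transferred compounds, and grown at 37 °C for at least 48 hr. Viability was read as ATP luminescence.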
DT40 TDP1 no CPT – qHTS for Inhibitors of human tyrosyl-DNA phosphodiesterase 1 (TDP1): qHTS in cells in absence of CPT. DT40 Tdp1-/- hTDP1 cells, no CPT, ATP luminescence, 48 h. Potency, µM (titrated, usually from 46.2 µM), hits mostly inhibitors. 420,000 compounds, 15% hits. AID 686978, 2013; note: nearly all actives have a fitted effect of over 55% in size
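Seeded 400 DT40-hTDP1 cells/well (vehicle DMSO, no 20 nM CPT); pinned compounds; ≥48 hr at 37 °C; CellTiter-Glo luminescence as viability measure.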
KAT2A inh – GCN5L2 (KAT2A) acetyltransferase inhibition | Q92830 | GCN5L2 HAT assay, ThioGlo1 CoA-SH fluorescence | Potency, µM (top dose mostly 58.9 µM), hits mostly inhibitors | 390,000 compounds, 0.21% hits | AID 504327
Target sequence (Q92830 whole entry, looked up): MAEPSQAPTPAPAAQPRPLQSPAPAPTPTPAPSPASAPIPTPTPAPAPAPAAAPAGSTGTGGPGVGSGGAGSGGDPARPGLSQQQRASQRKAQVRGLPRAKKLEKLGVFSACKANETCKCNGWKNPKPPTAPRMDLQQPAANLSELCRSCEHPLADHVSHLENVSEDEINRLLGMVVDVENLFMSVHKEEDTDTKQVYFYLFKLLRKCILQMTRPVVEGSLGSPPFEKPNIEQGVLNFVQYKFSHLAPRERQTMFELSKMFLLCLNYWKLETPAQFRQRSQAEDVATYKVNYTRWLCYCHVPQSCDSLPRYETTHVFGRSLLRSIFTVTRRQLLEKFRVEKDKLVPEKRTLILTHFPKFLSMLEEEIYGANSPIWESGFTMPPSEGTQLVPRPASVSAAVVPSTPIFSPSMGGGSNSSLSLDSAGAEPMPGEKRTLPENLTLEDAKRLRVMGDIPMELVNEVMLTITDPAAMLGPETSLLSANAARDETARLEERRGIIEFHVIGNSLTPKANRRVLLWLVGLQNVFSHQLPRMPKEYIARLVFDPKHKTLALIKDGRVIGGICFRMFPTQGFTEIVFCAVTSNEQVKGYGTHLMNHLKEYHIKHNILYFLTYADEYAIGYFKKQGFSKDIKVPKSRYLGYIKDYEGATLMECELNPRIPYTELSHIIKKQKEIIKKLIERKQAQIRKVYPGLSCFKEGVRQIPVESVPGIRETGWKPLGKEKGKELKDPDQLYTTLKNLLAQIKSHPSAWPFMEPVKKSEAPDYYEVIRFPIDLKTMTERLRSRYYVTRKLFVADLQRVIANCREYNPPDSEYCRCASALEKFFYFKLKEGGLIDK
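Compounds, pin-transferred from DMSO stocks, meet 20nM GCN5L2 for 15 min before the reaction begins with H3(1-25) peptide (75uM) and acetyl-CoA (70uM). Thiol-reactive ThioGlo1 reports CoA release over 20 min at room temperature.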
Numbers stand for hits; i = inactive; ? = inconclusive; nt = not tested or not shown; [ ] = remark or other dose. Calls come from the whole dose curve; as a rule, active = well fitted curve in the direction sought with a large enough effect; inconclusive = small, poorly fitted or top-dose-only effect, or another doubt; inactive = no such curve, though single readings can be large; an effect the other way counts as inactive or inconclusive.

SMILES	VDR inh	TDP1 block	PLK1 PBD block	TDP1 cell CPT	DT40 TDP1 no CPT	KAT2A inh
COc1ncccc1-c1ccc2nncn2c1	nt	nt	i	i	i	nt
COc1cccc(/C=C2/C(=O)NN(c3ccc(C)c(C)c3)C2=O)c1	79.4µM	nt	5.97µM	i	i	i
O=C(Nc1ccc(C(=O)O)cc1)/C(=C\C=C\c1ccccc1)NC(=O)c1ccccc1Br	i	i	i	i	i	?
Cc1cc(C(=O)OCC(=O)c2ccc(Cl)c([N+](=O)[O-])c2)c2cccc(C)c2n1	i	i	i	?	?	i
Cn1cc(S(=O)(=O)N2CCOCC2)cc1C(=O)Nc1ccc(Cl)c(C(F)(F)F)c1	i	i	nt	?	23.1µM	i
O=C(NCCC1=CCCCC1)C1CCN(S(=O)(=O)N2CCCC2)CC1	i	i	i	?	?	i
COc1cc(NC(=O)Nc2ccccc2)c(OC)cc1NC(=O)CN1CCCCC1	i	i	i	?	?	i
CCc1cc2c(=O)c(-c3ccc4c(c3)OCO4)coc2c(CN(C)C)c1O	i	nt	i	2.1µM	3.7µM	i
COCCn1c(=O)c(CCc2ccccc2)nc2cnc(Oc3cccc(Cl)c3)nc21	i	nt	nt	?	?	i
C#CCN1C(=O)C(O)(CC(=O)c2ccc(OC)c(OC)c2)c2ccccc21 (stereo unspecified)	i	i	i	?	?	i
C=CCc1cccc(/C=N/NC(=O)CNc2ccccc2)c1O	i	i	i	21µM	5.2µM	nt
O=C(NC1CCCCC1)N(CCN1CCOCC1)Cc1cc2cc3c(cc2[nH]c1=O)OCCO3	i	i	i	13µM	?	i
CCOC(=O)C1CCCN(C2=NC(=O)/C(=C/c3ccc(OC)c(OC)c3)S2)C1 (stereo unspecified)	i	nt	i	?	9.2µM	i
CC(C)(C)OC(=O)C[C@H]1C/C=C\C[C@H](CC(=O)N[C@H](CO)Cc2ccccc2)C(=O)N[C@@H](Cc2ccccc2)COC1=O	i	i	i	16µM	15µM	i
CCCCCCCCCCCCCCCCCCCCCC(=O)Nc1ccn([C@@H]2O[C@H](CO)[C@@H](O)[C@@H]2O)c(=O)n1	i	nt	nt	2.66µM	3.35µM	i
O=C(c1cccc(N2CCNC2=O)c1)N1CCCC(Nc2cccc(F)c2)C1 (stereo unspecified)	i	i	i	i	i	i
Cc1cccc(C(=O)N[C@H](C(=O)Nc2ncc(C)s2)C(C)C)c1	i	i	i	?	?	i
O=C(NNc1ccnc2cc(Cl)ccc12)C1CCCCC1	i	i	i	0.92µM	0.651µM	i
COC(=O)/C=C/C(=O)N1CCN(c2ccccc2)CC1	i	i	i	i	i	i
Oc1ccc(Cc2ccccc2)c2cccnc12	i	nt	i	4.61µM	2.06µM	nt
OCCCNc1nc(-c2ccc(Cl)cc2)nnc1-c1ccc(Br)cc1	i	i	i	23.1µM	20.6µM	i
Cc1ccc(C(=O)Nc2sc3c(c2C(=O)O)CCCC3)o1	i	i	i	?	?	i
CC(C)CN1CCC(C(=O)NC(c2ccc(F)cc2)c2ccc3ccccc3n2)CC1 (stereo unspecified)	nt	nt	i	?	23µM	nt
Cc1ccc(-c2nnc(Nc3cccc(O)c3)c3ccccc23)cc1S(=O)(=O)N1CCOCC1	i	i[12.3 µM]	nt	?	11.6µM	i
COC(=O)c1ccccc1-c1cc(C)cc2c1OC(CNC(=O)c1occc1C)C2 (stereo unspecified)	nt	nt	nt	16.4µM	11.6µM	nt
Cc1ccc(-c2cc(C(=O)OCC(=O)c3ccccc3)c3cccc(Cl)c3n2)cc1	i	nt	nt	?	6.5µM	i
Cc1cc(C)nc(SCc2ccc(C(=O)N/N=C/c3cccnc3)cc2)n1	nt	i	nt	nt	nt	i
Cc1ccc(NCc2nnc(SCC(=O)c3ccccc3)n2Cc2ccco2)c(C)c1	?	i	i	?	16µM	i
CN1C(=O)/C(=C/c2ccc(-c3ccccc3[N+](=O)[O-])o2)SC1=Nc1ccc(Cl)c(C(=O)O)c1	?	i	27µM	?	i	i
CC(C)C1OC2(C)OC(=N)C1(C#N)C(C#N)(C#N)C2c1ccccc1 (stereo unspecified)	i	i	?	?	?	i

High-throughput results as filed in PubChem BioAssay.
